# About 410 targets per protein were measured; listed, in parts, are those with the strongest signals and a random draw of the rest.
# B1: rCnSL-proA (Clitocybe nebularis) (protein)
# chain: AAFFSLVVLLALLPFGIHASALPSTELTPRVNPNLPGPNDVFVGFRGTNNIVGAIYEKDGIKDTPLNNGADAEMGPGSYITDGLFTARIFASGSAGNNPGTTATVCKIYASGVQWRGAPKGYIPVAYFGNGPTAEQRRQTYLRTLGLPGTAIRFGNLNTNPGQGPTAPRQMVVPPGPLRSLLKASCFPAADTRLPQTLHYFEKRVDWNIITAADSQTWGH
# Experiments:
# Assay in all cases: glycan array binding signal (z-score within array); higher = stronger binding
# Conditions in all cases: glycan notation: IUPAC condensed, linker removed
# Fuc(a1-2)Gal(b1-3)GalNAc = target: Fuc(a1-2)Gal(b1-3)GalNAc
# Summary of the method: (§1)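 From the Consortium for Functional Glycomics database, 3228 arrays were curated, keeping only those whose protein sequence was available. Binding is given as a within-array Z-score averaged across arrays sharing a protein sequence and across linkers. Negative Z-scores can be read as non-binding.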
# Fuc(a1-2)Gal(b1-3)GlcNAc = target: Fuc(a1-2)Gal(b1-3)GlcNAc
# Summary of the method: as §1
# [1] = target: Fuc(a1-2)Gal(b1-3)[Fuc(a1-4)]GlcNAc(b1-2)Man(a1-3)[Fuc(a1-2)Gal(b1-3)[Fuc(a1-4)]GlcNAc(b1-2)Man(a1-3)]Man(b1-4)GlcNAc(b1-4)GlcNAc
# Summary of the method: as §1
# [2] = target: Fuc(a1-2)Gal(b1-3)[Fuc(a1-4)]GlcNAc(b1-3)[Fuc(a1-3)[Gal(b1-4)]GlcNAc(b1-6)]Gal(b1-4)Glc
# Summary of the method: as §1
# Fuc(a1-2)Gal(b1-4)Glc = target: Fuc(a1-2)Gal(b1-4)Glc
# Summary of the method: as §1
# [3] = target: Fuc(a1-2)Gal(b1-4)[Fuc(a1-3)]GlcNAc(b1-3)[Neu5Ac(a2-6)Gal(b1-4)GlcNAc(b1-6)]Gal(b1-4)Glc
# Summary of the method: as §1
# [4] = target: Fuc(a1-2)Gal6S(b1-4)Glc6S
# Summary of the method: as §1
# [5] = target: Fuc(a1-2)[Gal(a1-3)]Gal(b1-3)GalNAc(b1-3)Gal(a1-4)Gal(b1-4)Glc
# Summary of the method: as §1
# [6] = target: Fuc(a1-2)[Gal(a1-4)]Gal(b1-4)GlcNAc
# Summary of the method: as §1
# [7] = target: Fuc(a1-2)[GalNAc(a1-3)]Gal(b1-3)GlcNAc
# Summary of the method: as §1
# [8] = target: Fuc(a1-2)[GalNAc(a1-3)]Gal(b1-4)GlcNAc
# Summary of the method: as §1
# [9] = target: Fuc(a1-2)[GalNAc(a1-3)]Gal(b1-4)GlcNAc(b1-2)Man
# Summary of the method: as §1
# [10] = target: Fuc(a1-3)[Gal(b1-4)]GlcNAc(b1-6)GalNAc
# Summary of the method: as §1
# [11] = target: Fuc(a1-3)[Gal(b1-4)]GlcNAc6S
# Summary of the method: as §1
# [12] = target: Gal(a1-3)Gal(b1-4)GlcNAc(b1-3)GalNAc
# Summary of the method: as §1
# [13] = target: Gal(a1-3)Gal(b1-4)[Fuc(a1-3)]GlcNAc(b1-2)Man(a1-3)[Gal(a1-3)Gal(b1-4)[Fuc(a1-3)]GlcNAc(b1-2)Man(a1-6)]Man(b1-4)GlcNAc(b1-4)GlcNAc
# Summary of the method: as §1
# Gal(a1-4)Gal(b1-4)Glc = target: Gal(a1-4)Gal(b1-4)Glc
# Summary of the method: as §1
# [14] = target: Gal(b1-3)GlcNAc(b1-3)Gal(b1-4)Glc
# Summary of the method: as §1
# [15] = target: Gal(b1-3)GlcNAc(b1-3)Gal(b1-4)[Fuc(a1-3)]GlcNAc(b1-6)[Gal(b1-3)GlcNAc(b1-3)]Gal(b1-4)Glc
# Summary of the method: as §1
# [16] = target: Gal(b1-3)[Neu5Ac(a2-6)]GlcNAc(b1-4)Gal(b1-4)Glc
# Summary of the method: as §1
# [17] = target: Gal(b1-4)GlcNAc(a1-6)Gal(b1-4)GlcNAc
# Summary of the method: as §1
# [18] = target: Gal(b1-4)GlcNAc(b1-2)[Gal(b1-4)GlcNAc(b1-4)]Man(a1-3)[Gal(b1-4)GlcNAc(b1-2)Man(a1-6)]Man(b1-4)GlcNAc(b1-4)GlcNAc
# Summary of the method: as §1
# [19] = target: Gal(b1-4)GlcNAc(b1-3)Gal(b1-4)GlcNAc(b1-2)Man(a1-3)[Gal(b1-4)GlcNAc(b1-3)Gal(b1-4)GlcNAc(b1-2)Man(a1-6)]Man(b1-4)GlcNAc(b1-4)GlcNAc
# Summary of the method: as §1
# [20] = target: Gal(b1-4)GlcNAc(b1-3)Gal(b1-4)GlcNAc(b1-3)Gal(b1-4)GlcNAc(b1-2)Man(a1-3)[Gal(b1-4)GlcNAc(b1-3)Gal(b1-4)GlcNAc(b1-3)Gal(b1-4)GlcNAc(b1-2)Man(a1-6)]Man(b1-4)GlcNAc(b1-4)GlcNAc
# Summary of the method: as §1
# [21] = target: Gal(b1-4)GlcNAc(b1-3)Gal(b1-4)GlcNAc(b1-3)Gal(b1-4)GlcNAc(b1-2)[Gal(b1-4)GlcNAc(b1-3)Gal(b1-4)GlcNAc(b1-3)Gal(b1-4)GlcNAc(b1-6)]Man(a1-6)[Gal(b1-4)GlcNAc(b1-3)Gal(b1-4)GlcNAc(b1-3)Gal(b1-4)GlcNAc(b1-2)Man(a1-3)]Man(b1-4)GlcNAc(b1-4)[Fuc(a1-6)]GlcNAc
# Summary of the method: as §1
# [22] = target: Gal(b1-4)GlcNAc(b1-3)Gal(b1-4)GlcNAc(b1-3)Gal(b1-4)GlcNAc(b1-3)Gal(b1-4)GlcNAc(b1-2)[Gal(b1-4)GlcNAc(b1-3)Gal(b1-4)GlcNAc(b1-3)Gal(b1-4)GlcNAc(b1-3)Gal(b1-4)GlcNAc(b1-6)]Man(a1-6)[Gal(b1-4)GlcNAc(b1-3)Gal(b1-4)GlcNAc(b1-3)Gal(b1-4)GlcNAc(b1-3)Gal(b1-4)GlcNAc(b1-2)Man(a1-3)]Man(b1-4)GlcNAc(b1-4)[Fuc(a1-6)]GlcNAc
# Summary of the method: as §1
# [23] = target: Gal(b1-4)GlcNAc(b1-3)Gal(b1-4)GlcNAc(b1-3)Gal(b1-4)GlcNAc(b1-3)Gal(b1-4)GlcNAc(b1-3)Gal(b1-4)GlcNAc(b1-2)[Gal(b1-4)GlcNAc(b1-3)Gal(b1-4)GlcNAc(b1-3)Gal(b1-4)GlcNAc(b1-3)Gal(b1-4)GlcNAc(b1-3)Gal(b1-4)GlcNAc(b1-6)]Man(a1-6)[Gal(b1-4)GlcNAc(b1-3)Gal(b1-4)GlcNAc(b1-3)Gal(b1-4)GlcNAc(b1-3)Gal(b1-4)GlcNAc(b1-3)Gal(b1-4)GlcNAc(b1-2)Man(a1-3)]Man(b1-4)GlcNAc(b1-4)[Fuc(a1-6)]GlcNAc
# Summary of the method: as §1
binder,measurement,setting,value
B1,glycan array binding signal (z-score),Fuc(a1-2)Gal(b1-3)GalNAc,-0.318
same,glycan array binding signal (z-score),Fuc(a1-2)Gal(b1-3)GlcNAc,-0.622
same,glycan array binding signal (z-score),[1],6
same,glycan array binding signal (z-score),[2],-0.573
same,glycan array binding signal (z-score),Fuc(a1-2)Gal(b1-4)Glc,-0.272
same,glycan array binding signal (z-score),[3],-0.085
same,glycan array binding signal (z-score),[4],-0.281
same,glycan array binding signal (z-score),[5],-0.278
same,glycan array binding signal (z-score),[6],0.128
same,glycan array binding signal (z-score),[7],0.497
same,glycan array binding signal (z-score),[8],-0.387
same,glycan array binding signal (z-score),[9],-0.723
same,glycan array binding signal (z-score),[10],0.153
same,glycan array binding signal (z-score),[11],0.115
same,glycan array binding signal (z-score),[12],-0.161
same,glycan array binding signal (z-score),[13],3.75
same,glycan array binding signal (z-score),Gal(a1-4)Gal(b1-4)Glc,-0.307
same,glycan array binding signal (z-score),[14],-0.329
same,glycan array binding signal (z-score),[15],0.293
same,glycan array binding signal (z-score),[16],-0.459
same,glycan array binding signal (z-score),[17],3.94
same,glycan array binding signal (z-score),[18],0.465
same,glycan array binding signal (z-score),[19],5.99
same,glycan array binding signal (z-score),[20],4.45
same,glycan array binding signal (z-score),[21],4.11
same,glycan array binding signal (z-score),[22],4.64
same,glycan array binding signal (z-score),[23],3.94

# Reference: the supplement of paper PMC8728848
